# Most compounds without a hit are left out; they make up all but 11% or so of the library.
# HPGD inh: qHTS Assay for Inhibitors of HPGD (15-Hydroxyprostaglandin Dehydrogenase); purified HPGD, NADH fluorescence kinetic, PGE2 substrate; Potency, µM, for inactives: at the highest dose activity change, negative = inhibition, most hits filed as inhibitors; hit rate 4.3% among 150,000; AID 894, 2007; note: potency is the fitted concentration of half-maximal effect
# Target sequence (P15428 whole entry, looked up): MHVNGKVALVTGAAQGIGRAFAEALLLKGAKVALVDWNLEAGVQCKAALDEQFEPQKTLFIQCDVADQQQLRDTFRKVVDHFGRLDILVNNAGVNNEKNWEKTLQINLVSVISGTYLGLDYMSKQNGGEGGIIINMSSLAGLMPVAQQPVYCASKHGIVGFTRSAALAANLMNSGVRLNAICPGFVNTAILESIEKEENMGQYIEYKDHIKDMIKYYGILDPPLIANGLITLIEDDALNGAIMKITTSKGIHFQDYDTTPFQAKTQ
#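 NADH formation kinetics: reaction with 30 uM PGE2 and 1 mM NAD+ (final), 20 nM enzyme, Tris-HCl pH 8 with Tween 20, after 15 min compound preincubation at room temperature. Fluorescence change, last versus first of five reads.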
# PNC assembly inh: High Content Assay for Compounds that inhibit the Assembly of the Perinucleolar Compartment | PC3M PTB-GFP, PNC prevalence imaging, 16 h; stronger effect = lower value | activity change (PNC), negative = inhibition, % at 10 µM | hit rate 3.1% among 140,000 | AID 2417, 2010;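 active = readout at or below -70, meaning at least 70% loss of cells showing the perinucleolar compartment, a nuclear body marking cancer cells; inconclusive = readout between -30 and a set limit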;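 note: plate controls were DMSO wells for no effect and camptothecin positive control wells for full effect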
#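 PC3M cells stably expressing PTB-GFP, 750–1000 cells/well, treated 16 h at 37 °C with compound (23 nl of library stock), in duplicate. After paraformaldehyde fixation and Hoechst stain, imaged at 20x; PNC prevalence scored by image analysis.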
# IMPase cell inh: qHTS Assay for Identifying the Cell-Membrane Permeable IMPase Inhibitors; CHO-M1 cells, IP1 accumulation, HTRF TR-FRET ratio; inhibition (IP1 accumulation), % at 46.1 µM; 120,000 tested, under 10 active; AID 901, 2007; active = well fitted curve in the direction sought with a large enough effect in the signal ratio, not every such curve was filed as active; inconclusive = small, poorly fitted or top-dose-only effect, or a change in a side signal; inactive = no such curve, though single readings can be large or run the other way; the % refers to the signal ratio;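 note: cells stimulated with carbachol in lithium chloride buffer; plate controls were DMSO basal wells for no effect and reference inhibitor wells for full effect; higher means more IMPase inhibition seen as more IP1 and lower FRET ratio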
#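 Seeded CHO-M1 cells were dosed with compound at up to 46 uM, stimulated with carbachol for 30 min, then lysed in IP-One detection reagents. Higher IP1 lowers the TR-FRET signal.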
# IMPase Li inh: qHTS Assay for Identifying the Cell-Membrane Permeable IMPase Inhibitors: Potentiation with Lithium; hit rate 0.35% among 210,000; Potency, µM (highest dose often 59.4 µM), for the others: at the top dose activity, negative = IMPase inhibition, actives largely listed as inhibitors; AID 1457, 2008; CHO-M1 cells, IP1 TR-FRET (IP-One), carbachol + lithium; active = well fitted curve in the direction sought with a large enough effect; inconclusive = small, poorly fitted or top-dose-only effect, or another doubt; inactive = no such curve, though single readings can be large; an effect the other way counts as inactive or inconclusive;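 note: IP1 builds up when IMPase is blocked and the TR-FRET signal falls; potency is the fitted concentration of half-maximal effect; plate controls were basal vehicle for no effect and high inhibitor control for full effect; nearly all actives have a fitted effect of over 50% in size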
#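 IP1 accumulation measured by competitive TR-FRET in lysed CHO-M1 cells after 30 min compound exposure at 37C, with a small lithium addition to potentiate weak responses. Hill-equation AC50 from ratio and donor-channel data.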
# ALDH1A1 block: qHTS Assay for Inhibitors of Aldehyde Dehydrogenase 1 (ALDH1A1). Aldehyde dehydrogenase 1A1 (Homo sapiens), P00352. Purified ALDH1A1, NADH fluorescence, propionaldehyde substrate. Potency, µM (doses to about 75.3 µM), inactives show at the highest dose activity, negative = inhibition, actives largely listed as inhibitors. hit rate 7.3% among 220,000. AID 1030, 2008;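 note: potency is the fitted concentration of half-maximal effect; plate controls were no enzyme wells and a reference inhibitor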
# NPSR antagonist: qHTS Assay for Antagonists of the Neuropeptide S Receptor: cAMP Signal Transduction; Q6W5P4; CHO-NPSR cells, cAMP TR-FRET, antagonist mode; Potency, µM (series often up to 38.3 µM), without a hit: at the highest dose activity change, negative = inhibition, usual class: inhibitors; hit rate 1% among 220,000; active = well fitted curve in the direction sought with a large enough effect; inconclusive = small, poorly fitted or top-dose-only effect, or another doubt; inactive = no such curve, though single readings can be large; an effect the other way counts as inactive or inconclusive; note: potency is the fitted concentration of half-maximal effect; nearly all actives have a fitted effect of over 50% in size
# Target sequence (Q6W5P4 whole entry, looked up): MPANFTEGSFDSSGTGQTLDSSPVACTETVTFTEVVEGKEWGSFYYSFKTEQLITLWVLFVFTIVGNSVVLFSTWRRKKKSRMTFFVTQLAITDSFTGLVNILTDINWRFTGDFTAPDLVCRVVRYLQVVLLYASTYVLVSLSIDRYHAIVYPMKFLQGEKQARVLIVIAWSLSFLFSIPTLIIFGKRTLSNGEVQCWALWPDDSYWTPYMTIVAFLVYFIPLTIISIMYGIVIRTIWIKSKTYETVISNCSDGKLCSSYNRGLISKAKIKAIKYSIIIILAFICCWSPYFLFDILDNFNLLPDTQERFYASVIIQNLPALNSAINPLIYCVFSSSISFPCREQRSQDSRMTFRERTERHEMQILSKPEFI
# An asterisk follows results filed as active; ? = inconclusive; . = no result shown; [ ] = remark or other dose. Unless noted, calls come from the whole dose curve; as a rule, active = well fitted inhibition curve with a large enough effect (not every such curve was filed as active); inconclusive = small, poorly fitted or top-dose-only effect, or another doubt; inactive = no such curve, though single readings can be large or run the other way. Unless noted, % is set by controls: 0 for no effect and ±100 for the full control effect.
SMILES,HPGD inh,PNC assembly inh,IMPase cell inh,IMPase Li inh,ALDH1A1 block,NPSR antagonist
CC(C)NC(=O)CSc1nc2ccccc2n1-c1ccccc1,-9.5%,9.0,3.2,7.5%,?,-13.0%[46.1 µM]
CC(=O)NC(CSC(CC(=O)c1ccco1)c1ccc(C)cc1)C(=O)O (configuration not stated),.,.,.,-0.1%,?,6.6%
COc1ccc(CN2CCN(C(=O)CC(C)C)CC2)cc1OC,-3.5%,-29.9,-0.3,4.2%[38.3 µM],4.2%,-2.8%[46.1 µM]
COCCCNC(=O)C(=O)N/N=C/c1cc2c(cc1Br)OCO2,.,.,.,4.8%,-0.4%,-7.8%
Cc1ccc(S(=O)(=O)Nc2cccc(Oc3cnccn3)c2)cc1,.,.,.,16.6%,7.94µM*,-15.8%
CC1=CC(=O)CC(C)(C)C1(O)/C=C/C(C)=C/C(=O)O (configuration not stated),-4.7%,.,.,6.2%,14.1%,-10.5%
Cc1ccc2[nH]c3c(=S)nc[nH]c3c2c1,-26.6%,8.4,?,12.6µM*,1.5%,-53.9%
CSc1nc2c(c(=O)[nH]1)C(c1ccc(Cl)cc1)CC(=O)N2 (configuration not stated),.,.,.,-9.4%,9.2%,-0.1%
O=C(c1ccccc1)c1c2c(cc3sc4ccccc4[n+]13)-c1cccc3cccc-2c13,-8.1%,-13.9,.,30.1%,-7.4%,10µM*
COC(=O)c1cccc(NC(=S)NCCC2=CCCCC2)c1,?,40.0,7.0,11.7%[38.3 µM],28.2µM*,-10.9%[46.1 µM]
Cc1cc(C)cc(NC(=O)c2ccc(CSc3nnc(C)s3)cc2)c1,-19.4%,21.5,6.3,1.6%[38.3 µM],-3.1%,-14.0%[46.1 µM]
O=C(Nc1nnc(SCC(=O)N2CCOCC2)s1)c1ccccc1Cl,?,-9.2,-9.2,-3.1%,22.4µM*,-24.2%[46.1 µM]
CCN1C(=O)[C@H]2[C@H]3[C@H](O)[C@H](O)C/C(=N/OC[C@@H](O)[C@H]4O[C@H]5OC(C)(C)O[C@H]5[C@@H]4O)[C@@H]3CC[C@@H]2C1=O,.,.,.,.,14.1%[13.5 µM],.
COC(=O)c1ccccc1NC(=O)Nc1ccc(Br)cn1,.,.,.,1.3%,5.5%,4.4%
O=C(/C=C/c1ccc([N+](=O)[O-])s1)N1CCCC1,.,.,.,-15.2%,?,-20.6%
N#Cc1c(-c2ccco2)nc(NCC2CCCO2)[nH]c1=O (configuration not stated),-13.9%,?,-29.2,?,-4.8%,28.3%[46.1 µM]
COc1ccc(-c2cc(C(F)(F)F)n3nc(C(=O)NCc4ccco4)cc3n2)cc1,?,-113.7*,-5.5,0.5%[38.3 µM],?,-15.2%[46.1 µM]
CC(=O)c1cccc(Nc2nc(-c3cccc([N+](=O)[O-])c3)cs2)c1,-21.8%,-85.1*,15.0,26.1%,?,-16.8%[46.1 µM]
COc1ccc(CN=Cc2[nH]c3ccc(Br)c(Cl)c3c2O)cc1,?,?,1.4[1.84 µM],1.3%[38.3 µM],3.98µM*,-0.9%[46.1 µM]
CN1CCN(c2ccc(NC(=O)CSc3ccccc3)cc2F)CC1,-8.2%,3.4,6.8,13.9%[38.3 µM],4.1%,0.0%[46.1 µM]
CCOC(=O)c1c(-c2cccs2)csc1NC(=O)CCCC(=O)O,-25.5%,98.1,?,10µM*,-4.9%,-12.5%[46.1 µM]
Cc1ccc(NC2OC(C(O)CO)C(O)C2O)cc1[N+](=O)[O-] (configuration not stated),-25.6%,-28.7,0.8,-6.4%[38.3 µM],-2.0%,0.1%[46.1 µM]
Cc1nn(-c2ccccc2)c(Cl)c1CN(C(=O)CCl)c1cccc2ccccc12,0.2%,-16.7,12.2,12.2%,28.2µM*,?
COC(=O)CN1C(=O)N/C(=C/c2ccc(C)o2)C1=O,.,.,.,3.2%,17.8µM*,-24.9%
Cn1c(SCC(=O)N2CCOCC2)nnc1-c1ccccc1,-9.1%,?,-1.7[1.84 µM],-4.2%[38.3 µM],-1.2%,4.5%[46.1 µM]
SMILES,HPGD inh,PNC assembly inh,IMPase cell inh,IMPase Li inh,ALDH1A1 block,NPSR antagonist
Cn1nc(C(=O)OCc2ccc(F)cc2)c2ccccc2c1=O,.,.,.,13.1%,-2.7%,3.8%
Cc1nnc(SCC(=O)Nc2ccc3c(c2)OCO3)o1,-8.9%,55.6,6.8,1.2%[38.3 µM],-4.5%,-2.0%[46.1 µM]
Cc1ccc(OCc2nnc(SCC(=O)O)n2N)cc1,-6.8%,39.1,2.6,-0.8%[38.3 µM],-2.3%,-2.5%[46.1 µM]
Fc1ccc(NC(=S)NCc2cccs2)cc1,17.8µM*,-3.2,.,-1.1%,-9.4%,7.5%
CC(C)(C)c1cc[n+](/C(C(=S)Nc2ccccc2F)=C(/[O-])c2ccc3c(c2)OCCO3)cc1,.,.,.,0.1%,14.1µM*,-29.4%
COc1ccccc1CC(=O)NCc1ccc2c(c1)OCO2,14.1µM*,-23.2,?,35.5%[38.3 µM],?,-12.8%[46.1 µM]
Cc1ccc(NS(=O)(=O)c2ccc(C(=O)N3CCCN(C)CC3)cc2)cc1,1.5%,-100.0*,8.7,3.9%[38.3 µM],-0.1%,-11.0%[46.1 µM]
Cn1c(=O)c2c(nc(SCCN3CCOCC3)n2Cc2ccccc2Cl)n(C)c1=O,-11.8%,-10.5,-5.2,7.3%,-6.8%,-8.5%[46.1 µM]
COc1cc(OC)cc(-n2nnnc2SCC(=O)NC2CCCC2)c1,-10.7%,37.1,6.2,7.4%[38.3 µM],-5.8%,-8.4%[46.1 µM]
COc1ccccc1C(=O)O/N=C(\N)c1ccccc1Cl,28.2µM*,-2.1,.,-7.1%,-3.5%,21.6%
COc1ccc2c(c1)[nH]c1c(N3CCN(Cc4ccc5c(c4)OCO5)CC3)ncnc12,?,19.4,16.2,21.0%[38.3 µM],-6.0%,12.6µM*
O=C(Nc1ccccc1)Nc1ccc(C(=O)N2CCCC2)cc1,.,.,.,0.8%,7.0%,6.6%
COC(=O)c1ccc2c(=O)n3c(nc2c1)SCC(c1ccccc1)=N3,?,35.6,1.0,10µM*,?,?
O=C(O)c1ccc(COc2ccccc2C=C2C(=O)c3ccccc3C2=O)cc1,10µM*,-20.4,.,0.0%,?,1.4%
Cc1ccc(CSCc2ccc(C(=O)NC3CCCC3)o2)cc1,.,.,.,1.5%,22.4µM*,-14.7%
CCC(=O)Oc1ccc(/C(CC)=C(\CC)c2ccc(OC(=O)CC)cc2)cc1,-12.3%,-23.3,.,15.7%,-3.8%,-11.7%
O=C(Nc1ccccc1)C1=C[C@H](C2CCCCC2)C[C@H](OCc2ccc(CO)cc2)O1,.,.,.,0.5%,0.5%,?
CCN1CCN(C(=S)c2ccc([N+](=O)[O-])cc2)CC1,25.1µM*,11.1,1.8,-10.4%,?,17.1%
Cc1c(NC(=O)OCCNC(=O)COc2c(Cl)cccc2Cl)sc(=S)n1C,-13.6%,77.4,8.6,-0.1%[38.3 µM],0.3%,-9.4%[46.1 µM]
COc1ccc(OC)c(CN(CCN2CCOCC2)C(=O)Nc2ccccc2)c1,-1.1%,-22.3,.,-2.4%,0.4%,6.5%
c1ccc(-c2nnc(SCC3CCCO3)nc2-c2ccccc2)cc1 (configuration not stated),.,.,.,.,12.6µM*,?
CCOc1cc(NC2CS(=O)(=O)CC2O)c(OCC)cc1NC(=O)c1ccccc1 (configuration not stated),-12.7%,78.5,14.2,11.7%[38.3 µM],12.6µM*,-18.9%[46.1 µM]
